SKBR3 24h inh: SK-BR-3 proliferation inhibitors, primary screen, cell-based, human, 24 h; viability, % at 10 µM; 0.47% of 41,000 active; SK-BR-3 viability, CellTiter-Glo ATP luminescence; hits give low values;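 active = viability at or below the median of all test compounds minus 3 SD, in both replicates if run twice, cut at about 45% in these data; inconclusive = duplicate replicates that disagree with each other; inactive = viability above that cutoff in every replicate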
JNK3 inh: JNK3 kinase activity inhibitors, primary screen, biochemical, human, purified enzyme; Mitogen-activated protein kinase 10 (Homo sapiens), P53779; HTS; inhibition, % at 8 µM; 0.61% of 60,000 active; in the data active = inhibition above about 17%
HER2 expr 66K: inhibitors of Her2 protein expression, primary screen, SKBR-3 cells, AlphaScreen, 66K library; Receptor tyrosine-protein kinase erbB-2 (Homo sapiens), P04626; SKBR-3 HER2 protein level, 18-24 h; hits give low values; HER2 level % of control, % at 10 µM; 0.69% of 65,000 active; AID 645, 2007;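 active = HER2 level under 5% of the carrier-only control; inconclusive = no clear call, values can overlap the other calls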;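 also: lower value means stronger loss of Her2 protein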
Target sequence (P04626 whole entry, looked up): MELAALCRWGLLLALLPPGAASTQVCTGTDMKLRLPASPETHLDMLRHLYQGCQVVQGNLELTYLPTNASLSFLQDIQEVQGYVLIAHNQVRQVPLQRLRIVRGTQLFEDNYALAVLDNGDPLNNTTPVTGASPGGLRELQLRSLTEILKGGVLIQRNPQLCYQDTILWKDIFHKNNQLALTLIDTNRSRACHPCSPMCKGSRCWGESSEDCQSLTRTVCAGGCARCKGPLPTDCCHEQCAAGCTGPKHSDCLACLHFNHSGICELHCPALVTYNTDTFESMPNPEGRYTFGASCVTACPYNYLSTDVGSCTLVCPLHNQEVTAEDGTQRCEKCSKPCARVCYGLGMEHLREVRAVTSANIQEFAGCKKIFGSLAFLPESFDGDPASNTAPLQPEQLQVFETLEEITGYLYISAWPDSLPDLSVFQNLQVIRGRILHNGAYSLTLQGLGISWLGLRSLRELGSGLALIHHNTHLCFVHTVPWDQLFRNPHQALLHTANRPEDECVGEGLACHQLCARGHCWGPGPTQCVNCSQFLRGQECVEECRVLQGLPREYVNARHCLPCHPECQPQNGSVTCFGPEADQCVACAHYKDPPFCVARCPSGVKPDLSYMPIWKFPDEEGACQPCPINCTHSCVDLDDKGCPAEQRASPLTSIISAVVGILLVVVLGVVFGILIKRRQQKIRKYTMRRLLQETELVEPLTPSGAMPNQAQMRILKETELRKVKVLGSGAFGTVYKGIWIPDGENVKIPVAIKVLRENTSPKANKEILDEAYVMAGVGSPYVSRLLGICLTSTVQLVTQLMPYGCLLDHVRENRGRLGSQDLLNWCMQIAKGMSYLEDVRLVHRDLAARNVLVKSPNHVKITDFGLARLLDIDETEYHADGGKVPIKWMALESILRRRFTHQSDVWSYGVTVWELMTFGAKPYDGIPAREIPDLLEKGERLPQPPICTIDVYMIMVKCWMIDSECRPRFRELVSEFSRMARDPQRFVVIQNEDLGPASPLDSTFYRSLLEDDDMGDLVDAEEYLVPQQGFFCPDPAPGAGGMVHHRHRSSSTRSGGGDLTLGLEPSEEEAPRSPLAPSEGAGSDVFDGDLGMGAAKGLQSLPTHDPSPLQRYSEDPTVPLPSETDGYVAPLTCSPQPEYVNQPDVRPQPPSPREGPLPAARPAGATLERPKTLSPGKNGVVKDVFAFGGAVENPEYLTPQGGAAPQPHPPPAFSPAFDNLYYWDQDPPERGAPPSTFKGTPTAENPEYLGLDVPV
ROCK2 inh: inhibitors of human ROCK2 kinase, primary screen, biochemical, high-throughput, luminescence. Rho-associated protein kinase 2 (Homo sapiens), O75116. purified ROCK2, Kinase-Glo ATP depletion luminescence. inhibition, % at 6 µM. 0.35% of 60,000 active. AID 604, 2007;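 active = inhibition above the screen-wide mean inhibition plus 3 SD, cut at about 18% in these data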
PKA inh: inhibitors of human PKA kinase activity, primary screen, biochemical, ATP-depletion luminescence, Kemptide substrate. PKA Kemptide phosphorylation, Kinase-Glo ATP luminescence. inhibition, % at 6 µM. 0.1% of 65,000 active. AID 524, 2006;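 active = inhibition above the screen-wide mean inhibition plus 3 SD, cut at about 21% in these data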
mHtt clearance: clearance of mutant huntingtin inclusions, primary screen, imaging, HeLa Exon1htt(103Q)mCFP, confocal imaging; aggregate imaging; zero = plate's median compound well; 0.42% of 47,000 active; AID 853, 2007; inhibition, % at 1.5 µM;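 active = inhibition of aggregate fluorescence above about 70%, also judged a hit by eye on the cell image, limit read from the data, passing the limit was not always enough; inconclusive = no rule stated for this call; inactive = not judged a hit on image review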;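 also: cells exposed to compound for three days before fixation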
Large screens that a line does not name were inactive. Most compounds without a hit are left out; they make up all but 1.4% or so of the library.

Cn1c2ccccc2c2nn(-c3ccccc3)c(=O)cc21	none (no result: mHtt clearance)
CC1CN(c2oc(COc3ccc(Cl)cc3Cl)nc2C#N)CC(C)O1 (configuration not stated)	HER2 expr 66K -19 (no result: SKBR3 24h inh)
CCCCn1c(SCc2c(C)noc2C)nc2cc(S(N)(=O)=O)ccc21	HER2 expr 66K -21 (no result: SKBR3 24h inh, mHtt clearance)
O=C(CN1C(=O)NC2(CCCc3ccccc32)C1=O)N1CCc2ccccc2C1 (configuration not stated)	none (no result: mHtt clearance)
COC(=O)c1ccc(-n2nnnc2SCC(=O)Nc2cc(OC)ccc2OC)cc1	none
CCOc1ccc2nc3ccc4[nH]onc4c3c2c1	PKA inh 34.9 (no result: mHtt clearance)
C=CCn1cnc2c(c1=O)c1nc3ccccc3nc1n2/N=C/c1cc(OC)c(OC)c(OC)c1	HER2 expr 66K -25 (no result: mHtt clearance)
COc1ccc(C(=O)NCc2cccnc2)cc1Br	none (no result: SKBR3 24h inh, JNK3 inh, HER2 expr 66K, ROCK2 inh, PKA inh)
C/C(NC1CCCC1)=C(/C#N)C(N)=O	JNK3 inh 32 (no result: mHtt clearance)
CCCc1cc(C(=O)Nc2sc3c(c2C#N)CCC3)no1	mHtt clearance 82.4 (no result: SKBR3 24h inh)
COc1cccc(OCC(=O)Nc2c(C(=O)Nc3ccc(OC)cc3OC)oc3ccccc23)c1	none (no result: SKBR3 24h inh, mHtt clearance)
O=C(O)CCc1nn2cc(-c3ccccc3)nc2[nH]c1=O	HER2 expr 66K -19
COC(=O)Cc1cc(=O)n2[nH]c(C(F)(F)F)nc2n1	none (no result: SKBR3 24h inh, JNK3 inh, HER2 expr 66K, ROCK2 inh, PKA inh)
CC(=O)NCCn1c(SCC(=O)NCc2ccco2)nc2ccccc2c1=O	none (no result: SKBR3 24h inh, mHtt clearance)
CC(C)(C)c1cc(C(c2cccnc2)N2CCN(CCO)CC2)cc(C(C)(C)C)c1O (configuration not stated)	HER2 expr 66K -15 (no result: SKBR3 24h inh, mHtt clearance)
Cc1ccc(Cn2c(NCCc3ccccc3)nc3c2c(=O)n(C)c(=O)n3C)cc1	mHtt clearance 71
COc1ccccc1NC(=O)CSc1nnnn1-c1ccc(C)cc1	mHtt clearance 74 (no result: SKBR3 24h inh, JNK3 inh, HER2 expr 66K, ROCK2 inh, PKA inh)
O=c1c2ccccc2nc2n1C(CSCc1ccc(Cl)cc1Cl)CS2 (configuration not stated)	none (no result: SKBR3 24h inh, JNK3 inh, HER2 expr 66K, ROCK2 inh, PKA inh)
CCOc1cc2[nH]c(=O)n(CC3CCC(C(=O)NC(C)CC)CC3)c(=O)c2cc1OCC (configuration not stated)	none (no result: SKBR3 24h inh, mHtt clearance)
CCCCN1C2CCCC1CC(NC(=O)N(C(C)C)C(C)C)C2 (configuration not stated)	none (no result: SKBR3 24h inh, JNK3 inh, HER2 expr 66K, ROCK2 inh, PKA inh)
Oc1c(Cl)cc(Cl)cc1/C=N/c1nccs1	none (no result: SKBR3 24h inh, JNK3 inh, HER2 expr 66K, ROCK2 inh, PKA inh)
CNC(=O)c1cc2c(=O)n3cccc(C)c3nc2n1C	none (no result: mHtt clearance)
O=C(CCCCCn1c(SCC(=O)c2ccccc2)nc2ccccc2c1=O)NCc1ccco1	JNK3 inh 28 (no result: SKBR3 24h inh, mHtt clearance)
C=CCn1c(=O)/c(=C/c2cc(OC)c(OC)c(OC)c2)s/c1=C(/C#N)c1nc2ccccc2n1C	SKBR3 24h inh 40 (no result: JNK3 inh, ROCK2 inh, mHtt clearance)
Cc1ccc(-c2noc(C3CCCN(C(=O)c4c(F)cccc4F)C3)n2)cc1 (configuration not stated)	SKBR3 24h inh 28, HER2 expr 66K 0.1 (no result: mHtt clearance)
COC(=O)C(C)Sc1nc2c(c(-c3ccc(OC)cc3)c1C#N)-c1ccccc1C2=O (configuration not stated)	none (no result: SKBR3 24h inh, JNK3 inh, HER2 expr 66K, ROCK2 inh, PKA inh)
CC1CCc2c(sc3ncnc(N4CCOCC4)c23)C1 (configuration not stated)	HER2 expr 66K -29 (no result: JNK3 inh, ROCK2 inh, PKA inh, mHtt clearance)
CCN1CCc2c(C#N)c(N3CCCCC3)nc(N3CCOCC3)c2C1	HER2 expr 66K -22 (no result: mHtt clearance)
COc1ccc(NC(=O)Cn2nnc(-c3ccccc3NC(=O)c3ccco3)n2)cc1	SKBR3 24h inh 28
CCN(CC)CCCN1C(=O)C(=O)/C(=C(/O)c2ccccc2)C1c1ccccn1 (configuration not stated)	none (no result: mHtt clearance)
CCOC(=O)CC(=O)CSc1ncnc2c1oc1ccccc12	JNK3 inh 42.0
c1ccc2c(c1)oc1c(N3CCN(Cc4ccc5c(c4)OCO5)CC3)ncnc12	none
COc1ccccc1NC(=O)Cn1nnc(-c2ccccc2NC(=O)c2ccco2)n1	none (no result: mHtt clearance)
Cc1ccccc1-n1nc(C)c2cc(C(=O)NCc3cccnc3)sc21	JNK3 inh 57
CCCc1nc2oc3c(N4CCNCC4)ncnc3c2c2c1CCCC2	HER2 expr 66K -14.7 (no result: mHtt clearance)
O=C1NCC(O)=C1C=NCCCO	SKBR3 24h inh 31.2 (no result: mHtt clearance)
CC(=O)Nc1cccc(NC(=O)c2c(-c3ccccc3Cl)noc2C)c1	HER2 expr 66K -18.9 (no result: SKBR3 24h inh, mHtt clearance)
CCC(=O)Nc1ccc2nc(C)n(CC(=O)Nc3ccccc3)c(=O)c2c1	none (no result: mHtt clearance)
COc1ccc(NS(=O)(=O)c2cc(OC)ccc2NC(=O)c2cc(C)oc2C)cc1	none (no result: SKBR3 24h inh, mHtt clearance)
Cc1ccc(NC(=O)CC2S/C(=N/c3nccs3)N(C)C2=O)c(C)c1 (configuration not stated)	none (no result: SKBR3 24h inh, JNK3 inh, HER2 expr 66K, ROCK2 inh, PKA inh)
CN(C)CC(C(=O)c1ccccc1)c1ccccc1 (configuration not stated)	SKBR3 24h inh 6.4, HER2 expr 66K -55 (no result: mHtt clearance)
C=CCN(CC=C)C(=O)c1ccccc1NC(=O)c1ccccc1C	none (no result: SKBR3 24h inh, JNK3 inh, HER2 expr 66K, ROCK2 inh, PKA inh)
CCCCSc1nnc(NC(=O)CCc2ccccc2)s1	none (no result: SKBR3 24h inh, JNK3 inh, HER2 expr 66K, ROCK2 inh, PKA inh)
O=C(NCc1nc2ncc(Br)cc2[nH]1)c1ccccc1	JNK3 inh 40
COc1cccc(-n2nnnc2SCC(=O)Nc2ccc(C(C)=O)cc2)c1	none (no result: SKBR3 24h inh, JNK3 inh, HER2 expr 66K, ROCK2 inh, PKA inh)
CCn1nc(C)c(NC(=O)CCSc2nc(-c3ccco3)cc(C(F)(F)F)n2)c1C	none (no result: SKBR3 24h inh, JNK3 inh, HER2 expr 66K, ROCK2 inh, PKA inh)
Brc1ccc2[nH]ncc2c1	ROCK2 inh 30
Nc1nonc1-n1nncc1-c1ccccc1	PKA inh 28 (no result: JNK3 inh, ROCK2 inh, mHtt clearance)
CN(C)C=NC(=O)/C(C#N)=C1\CCc2ccccc2N1	JNK3 inh 47
CC1=C(C(=O)OCc2ccc3c(c2)OCO3)C(c2ccccc2)NC(=O)N1 (configuration not stated)	mHtt clearance 74.5
CCN(Cc1ccccc1)S(=O)(=O)c1ccc(C(=O)Nc2nnc(C3CC3)o2)cc1	none (no result: SKBR3 24h inh, mHtt clearance)
Cc1cc(C)c(NC(=O)C2C3/C=C\CCCCC32)c(C)c1 (configuration not stated)	none (no result: SKBR3 24h inh, JNK3 inh, HER2 expr 66K, ROCK2 inh, PKA inh)
COC(=O)CSc1cc(SCC(=O)OC)c(C#N)c(SCC(=O)OC)c1	HER2 expr 66K 2.9
COc1ccc(S(=O)(=O)N2CCC(C(=O)N3CCCCCC3)CC2)cc1	none (no result: mHtt clearance)
O=S1(=O)C=C(Sc2nc3cc(Cl)ccc3o2)c2ccccc21	HER2 expr 66K -18 (no result: SKBR3 24h inh)
CCOC(=O)C(C(C)=O)c1c(Br)c(O)c(O)c2c(C(=O)c3ccc(C)cc3)coc12 (configuration not stated)	SKBR3 24h inh inconclusive, HER2 expr 66K -20.7
O=C(O)CCN=C1CCCc2ccccc2N1	none
COc1ccc(-c2noc(C3CCCN(C(=O)c4ccccc4OC)C3)n2)cc1OC (configuration not stated)	none
CCCOc1ccc(C2C(C(=O)c3ccco3)=C(O)C(=O)N2CCCn2ccnc2)cc1 (configuration not stated)	none
O=C(c1ccccc1)N1CCN2C(=O)c3ccccc3C12c1ccc(Cl)cc1 (configuration not stated)	none (no result: SKBR3 24h inh, JNK3 inh, HER2 expr 66K, ROCK2 inh, PKA inh)
COc1ccc(-n2nnc3c(SCC(=O)Nc4ccc5c(c4)OCCO5)ncnc32)cc1	HER2 expr 66K -7.2 (no result: SKBR3 24h inh)
CC(C)C1Cc2c(sc3[nH]c(=S)n(Cc4ccccc4)c(=O)c23)CO1 (configuration not stated)	none (no result: SKBR3 24h inh, JNK3 inh, HER2 expr 66K, ROCK2 inh, PKA inh)
COCCCNC(=O)CN(c1cccc(Cl)c1)S(C)(=O)=O	none (no result: SKBR3 24h inh, mHtt clearance)
Cc1ccc(Nc2nc(C(=O)N3CCC(C(=O)NCCN4CCOCC4)CC3)cs2)cc1	mHtt clearance 74
CCOC(=O)N1CCC(c2cc(=O)n3[nH]c(C)c(-c4ccc(F)cc4)c3n2)CC1	mHtt clearance 82 (no result: SKBR3 24h inh)
